# Assay outcomes (PubChem BioAssay)
# Hits are enriched below; roughly 1.6% of the tested compounds scored in any of these assays.
# dFosB act-1 = enhances mouse delta FosB homodimer DNA binding | P13346 | purified delta FosB, TAMRA-CDK5 oligo fluorescence polarization; percent of positive-control signal above neutral wells | activation, % at 25 µM | 340,000 compounds, 0.99% hits;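 active = mean activation above about 17%, with every replicate also reaching it, limit read from the data, passing the limit was not always enough; inconclusive = only one of the two conditions met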
# A1 inh = inhibitors of the anti-apoptotic protein A1, read as caspase activation; MEF A1-2A-BIM cells, Caspase-Glo 3/7 luminescence, 3 h; percent of clofoctol response, vehicle zero; caspase activation, % (test concentration not listed); 330,000 compounds, 0.066% hits; AID 2462;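 active = over half of replicate activation scores above 10%, or exactly half above 10 with the replicate mean above 10; inconclusive = replicate mean below 10 yet half the replicates above 10; inactive = over half of replicates below 10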
# Beta2AR agonist = activates human beta-2 adrenergic receptor causing internalization. Am2.2-beta2AR cells, FAP receptor internalization, flow cytometry. response, % (concentration not given with the values). 340,000 compounds, 0.43% hits;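 active = response above a set limit, near 3 SD of response in nonfluorescent compounds, cut at about 42% in these data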
# Target sequence (P07550 whole entry, looked up): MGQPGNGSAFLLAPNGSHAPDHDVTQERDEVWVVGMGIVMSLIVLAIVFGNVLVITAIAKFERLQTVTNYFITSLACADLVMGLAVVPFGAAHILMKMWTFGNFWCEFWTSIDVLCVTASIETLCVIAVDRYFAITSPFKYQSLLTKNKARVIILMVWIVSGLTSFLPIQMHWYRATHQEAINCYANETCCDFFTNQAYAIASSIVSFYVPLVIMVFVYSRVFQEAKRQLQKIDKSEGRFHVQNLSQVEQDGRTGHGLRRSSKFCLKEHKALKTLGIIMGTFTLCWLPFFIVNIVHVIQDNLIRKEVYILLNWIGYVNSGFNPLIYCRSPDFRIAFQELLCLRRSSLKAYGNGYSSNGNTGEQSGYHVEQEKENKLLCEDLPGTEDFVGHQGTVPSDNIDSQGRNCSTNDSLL
# Dyrk1A ADPGlo = Dyrk1A (rat) kinase inhibition; inhibition, % at 12.5 µM; Q63470; 310,000 compounds, 0.43% hits; ADP-Glo luminescence, NFATc1 peptide; in the data active = inhibition above about 50%;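 also: plate controls were vehicle with enzyme for no effect and no enzyme for full effect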
# dFosB act-2 = activators of mouse delta FosB homodimer DNA binding; shares compounds with dFosB act-1; purified delta FosB, TAMRA-CDK5 oligo fluorescence polarization; normalised: neutral wells 0, positive control 100; activation, % at 24.9 µM; 2,400 tested, under 10 active; AID 588690;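 active = highest replicate activation at or above 34% and every replicate reaching that threshold; inconclusive = meets only one of the two criteria; inactive = meets neither criterion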;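 also: higher polarization means more probe DNA bound by delta FosB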
# An asterisk follows results filed as active; ? = inconclusive; nt = not tested or not shown.
SMILES,dFosB act-1,A1 inh,Beta2AR agonist,Dyrk1A ADPGlo,dFosB act-2
O=C(NCC1CCCO1)c1ccc2c(=O)n(Cc3cccc(Br)c3)c(=S)[nH]c2c1 (stereo not drawn),44*,1,-4,-3,-4
COc1ccc(Cn2c(=S)[nH]c3cc(C(=O)NCc4cccnc4)ccc3c2=O)cc1,24*,1,5,-10,1
COc1cc(NC(=O)COC(=O)c2n[nH]c3ccccc23)c(C)cc1[N+](=O)[O-],32*,0,6,11,-1
COCCCNC(=O)c1cc2c(=O)n3cc(C)ccc3nc2nc1NCC1CCCO1 (stereo not drawn),nt,-1,nt,nt,nt
CC(C)Cc1ccc(C(C)NC(=O)Cc2ccc(S(=O)(=O)N3CCOCC3)s2)cc1 (stereo not drawn),-11,0,3,-12,nt
Cc1ccc(C)c(N2CCN(C(=O)Cn3c(=O)oc4cc(S(=O)(=O)N5CCCC5)ccc43)CC2)c1,35*,1,7,1,2
CN(Cc1ccccc1)C(=O)COC(=O)COc1ccc(C#N)cc1,0,1,-5,-3,nt
COc1cc(/C=C/c2nc(N)nc(-c3ccccc3O)n2)cc(OC)c1OC,34*,-2,17,-5,3
Cc1ccc2nc3c(cc2c1)c(NC(=O)c1ccccn1)nn3CC(C)C,8,-1,-7,-6,nt
O=C(Nc1cccc2ccccc12)/C(=C/c1cccc([N+](=O)[O-])c1)NC(=O)c1cccs1,24*,0,5,-1,-5
NC(=O)CC(NC(=O)c1ccc(Br)cc1)c1ccc(NC2CCCCC2)c([N+](=O)[O-])c1 (stereo not drawn),42*,1,-2,10,8
Cc1ccc(C)c(CN2C(=O)c3ccccc3S(=O)c3ccc(C(=O)NCCCN4CCCC4)cc32)c1 (stereo not drawn),25*,0,22,-4,4
NC(=O)CC(NC(=O)Cc1cccc2ccccc12)c1ccc(NCc2ccccc2)c([N+](=O)[O-])c1 (stereo not drawn),47*,0,-2,-11,2
Cc1cc(N2CCN(C)CC2)nc2ccc(NC(=S)NCCCN3CCc4ccccc4C3)cc12,31*,0,28,-4,0
COc1ccc(C(=O)NNC(=O)c2ccccn2)cc1,-8,-8,-4,49,nt
CCCn1c(=S)[nH]c2cc(C(=O)N3CCc4ccccc43)ccc2c1=O,50*,-1,7,2,6
COc1ccc(C(=O)Nc2ccccc2-c2nnn(CC(=O)Nc3ccc4c(c3)OCCO4)n2)cc1,33*,-1,-3,nt,2
Nc1ccc2nc(-c3cccnc3)[nH]c2c1,-2,-1,12,-4,nt
COC(=O)[C@H](Cc1ccc(O)cc1)NC(=O)Cn1cnc2c(OCc3ccccc3)ncnc21,-10,nt,-5,nt,nt
COc1cccc(C(=O)Nc2ccc(NC(=O)c3ccco3)c(Cl)c2)c1,23*,-6,-10,2,3
NC(=O)CC(NC(=O)Cc1cccc2ccccc12)c1ccc(NCc2ccc(F)cc2)c([N+](=O)[O-])c1 (stereo not drawn),32*,1,-5,1,-6
COC(=O)c1ccc(-c2nn(C)c(=O)c3ccccc23)cc1,2,1,-2,17,nt
O=C(N=C1SC2CS(=O)(=O)CC2N1c1ccc(F)cc1)C1CC1 (stereo not drawn),-1,1,0,6,nt
COC(=O)c1sc2ccccc2c1N,1,nt,3,1,nt
CC1CCN(CC(=O)Nc2ccc(S(=O)(=O)NC3CC3)cc2)CC1,-4,0,3,-6,nt
SMILES,dFosB act-1,A1 inh,Beta2AR agonist,Dyrk1A ADPGlo,dFosB act-2
NC(=O)c1ccccc1NC(=O)c1ccc2c(c1)OCO2,-3,-6,-5,33,nt
O=C(CSc1nc2c([nH]c3ccccc32)c(=O)n1-c1ccc(F)cc1)NCc1ccco1,19*,0,0,-3,2
Cc1ccc(NC(=O)Cn2nnc(C(=O)NCCc3ccccc3)c2N)c(C)c1,29*,0,0,4,-10
COc1cc(C(=O)NCc2ccc(S(N)(=O)=O)cc2)ccc1OCC(=O)Nc1cccc(C(F)(F)F)c1,17*,0,-5,7,1
COc1ccc2c(c1)[nH]c1c(=O)n(/N=C/c3ccc(OC)c(CN4CCCC4)c3)cnc12,66*,0,2,15,?
O=C(CCn1c(=O)oc2ccccc21)NCCN1CCOCC1,7,0,-3,3,nt
CCCCN(C(=O)CSc1nc2ccccc2n1CC)C1CCS(=O)(=O)C1 (stereo not drawn),-10,0,-10,-5,nt
CCN(CC)CCCN=C1N[C@@H](c2cccc(F)c2)C(C(=O)OC)=C(C)N1Cc1ccccc1,-8,0,66*,-4,nt
C=CCn1c(SCc2ccc(OC)cc2)nnc1-c1cccnc1,3,0,1,6,nt
COc1ccccc1NC(=O)Nc1nc2ccc(S(N)(=O)=O)cc2s1,49*,-2,6,-1,-6
COc1cccc(CN2CCN(CC(=O)NCCc3ccccc3)CC2)c1,-5,1,8,0,nt
CCOCCCNCc1ccc(OCCC(C)C)c(OC)c1,-7,0,-1,-4,nt
Cc1nc2c(C#N)cnn2c2c1CCN2CC1CCCO1 (stereo not drawn),4,0,-3,-2,nt
COc1ccc(OCC(=O)Nc2cc(-c3nn(C)c(=O)c4ccccc34)ccc2OC)cc1,-14,0,8,-3,nt
O=C(O)C(c1ccccc1)C1CCCCC1O (stereo not drawn),-2,nt,-2,-3,nt
COCCN(C(=O)COC(=O)COc1ccc2ccccc2c1)c1c(N)n(Cc2ccccc2)c(=O)[nH]c1=O,19*,nt,-9,4,0
CC(CC(=O)N(C)c1c(N)n(Cc2ccccc2)c(=O)[nH]c1=O)c1ccccc1 (stereo not drawn),-1,1,-2,-3,nt
CCOc1c(C)cnc2c1c(=O)n(CC(=O)NCC1CCCO1)c(=O)n2C (stereo not drawn),2,3,-3,5,nt
Cc1ccc(C)c(NC(=O)C(OC(=O)c2ccc(CO)cc2)c2ccccc2)c1 (stereo not drawn),35*,nt,-8,-4,3
COc1ccc(/C=N/NC(=O)c2ccc(COc3ccccc3Cl)o2)cc1,28*,-2,5,-2,8
CCCCNC(=S)N/N=C/c1ccc(OCC(=O)Nc2c(C)cc(C)cc2C)c(OC)c1,22*,?,-2,-1,-1
CCOc1ccc2nc(N(CCN(C)C)C(=O)/C=C/c3cccs3)sc2c1,32*,1,10,-1,6
Cc1cccc(NC(=O)c2cc(-c3cc(Cl)ccc3O)n[nH]2)c1,6,0,2,-1,nt
O=C1CC(C(=O)Nc2ccccc2)S/C(=N\N=C\c2ccco2)N1 (stereo not drawn),28*,0,0,1,5
CCc1ccc(S(=O)(=O)/N=C2\C=C(Nc3cccc(C(=O)O)c3)C(=O)c3ccccc32)cc1,-12,0,16,42,nt
Cc1ccc(S(=O)(=O)NC(=O)NCCc2ccccc2)cc1,5,1,-5,2,nt
O=C(NCc1ccc(F)cc1)c1cc2c(s1)CS(=O)(=O)C2,2,1,-3,-1,nt
N#C/C(=C\c1ccc[nH]1)C(=O)Nc1ccccc1Cl,66*,-5,1,-1,3
